Consider 98 compounds from PubChem BioAssay AID1347417 (National Center for Advancing Translational Sciences (NCATS), 2020).

SMILES strings stand for the structures. The campaign covered roughly 120,000 compounds. About 5,300 (4.4%) were called active. Entries that show only a call come without a potency. Inconclusive results (about 22%) are left out. Calls follow the shape of the dose curve; as a rule, active = well fitted inhibition curve with a large enough effect; inconclusive = small, poorly fitted or top-dose-only effect; inactive = no such curve, though single readings can be large or run the other way. Only a selection was taken, and actives are over-represented in it overall.
Potency is read from the fitted curve at half-maximal effect.

The nature of this assay: qHTS Primary assay for Inhibitors of Plasmodium falciparum Dd2 growth in vitro. Also: nearly all actives have a fitted effect of over 65% in size. Conditions: P. falciparum Dd2 growth, SYBR Green, 72 h; series mostly up to 28.9 µM. The gist of the method: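 Readout: SYBR Green fluorescence, 485 nm excitation, 535 nm emission, after ~16 h lysis at 37C. Before that, Dd2-infected red cells (2.5% hematocrit) grew 72 h with compound, 29 uM top final concentration.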
For orientation: qHTS replaces the single test concentration by a dilution series.
`COc1cccc(CN2Cc3nc(Nc4cccc(F)c4)ccc3OCC2=O)c1`: the Potency entry is “inactive”. Same read-out and setting: in the case of `COc1ccc(CC(=O)N2CCC(Cc3nc(-c4ccccc4)no3)CC2)cc1OC` it was “inactive”; in that of `O=C1CC(c2ccccc2)N(C(=O)C2CC2)CCCN(C(=O)Cc2cccc(F)c2)CCN1` (stereo not drawn), “inactive”; in that of `O=C(Nc1ccccc1)[C@H]1CN2CCC1C[C@@H]2Cn1cc(CO)nn1` (stereo partly drawn), “inactive”.

As for `CN(CCc1cn[nH]c1)c1ccc(-c2nc(-c3ccccc3F)no2)cn1`, the Potency entry was “inactive”. Still for that read-out and setting: then `CCOc1ccccc1N(CC)C(=O)Nc1cn(C)c(=O)c2ccccc12`, with “inactive”; and `CCOC(=O)C1(Cc2ccc(F)cc2F)CCCN(Cc2cccc(OC)c2O)C1` (stereo not drawn), with 3.16 µM (active). The same measure, in the same setting: then `CCn1cc(S(=O)(=O)N2CCC3(CC2)CN(Cc2ccc(OC)cc2)C3=O)cn1`, with “inactive”; and `COC(=O)CCNC(=O)C1c2ccccc2C(=O)N(CC(C)C)C12CCCC2` (stereo not drawn), with “inactive”. Still for that read-out and setting: then `O=C(Cn1cccc1-c1nc(-c2ccccc2)no1)Nc1ccccc1F`, with 3.98 µM (active).

On to `CN(CCCn1cccn1)C(=O)C1CCN(C(=O)C2CCCC2)CC1`, for which the Potency entry was “inactive”. In the case of `CCOc1ccccc1C(=O)N1CCC(Oc2ncccc2C(=O)N(C)C)C1` (stereo not drawn), the Potency result was “inactive”. The same measure, in the same setting: in the case of `C[S+](=O)([O-])N1Cc2ccccc2CC2(CCN(Cc3cccnc3)CC2)C1` it was “inactive”; in that of `CN1CC(=O)N(c2ccccc2F)Cc2c(NCCc3ccc(F)cc3)ncnc21`, “inactive”; in that of `Fc1cccc(CN2CCC(N3CC(OCC4CC4)C34CCCCC4)CC2)c1` (stereo not drawn), 0.501 µM (active). Still for that read-out and setting: then `Cc1ccc(CN2CCc3nc(C)nc(-c4ccc(O)cc4)c3C2)cc1`, with “inactive”. For the compound `CC(c1cccs1)N(C)Cc1ccncc1` (stereo not drawn), the Potency entry was “inactive”. Still for that read-out and setting: in the case of `CC(C)c1ccc2oc(-c3cc(NC(=O)c4cccs4)ccc3Cl)nc2c1` it was “inactive”; in that of `O=C(Nc1ccc2ncnc(N3CCCCC3)c2c1)c1ccc2c(c1)OCO2`, “inactive”; in that of `Cn1nccc1CN1CCc2nc(C3CC3)nc(-c3ccc(O)cc3)c2C1`, “inactive”.

As to `CCOC(=O)c1c(C)[nH]c(CCC(=O)NCCCN2CCN(c3cc(C)ccc3C)CC2)c1C`, the Potency was 10 µM (active). The same measure, in the same setting: in the case of `O=C(NCc1ccccc1)[C@@H]1C[C@@H](c2ccc(F)cc2)N([S+](=O)([O-])c2cccnc2)C1` it was “inactive”; in that of `O=C1Nc2ccc(Br)cc2C(=O)N2CCN(C(=O)C3CCCCC3)C[C@H]12`, “inactive”; in that of `CCOc1ccccc1NC(=O)Cn1nnc(C(=O)Nc2ccc(C)c(C)c2)c1N`, “inactive”. Same read-out and setting: in the case of `COc1ccc(C(=O)N2CCc3nc(C(C)C)nc(-c4ccc(Cl)cc4)c3CC2)cc1` it was 11.2 µM (active); in that of `CCOC(=O)c1c(C)[nH]c(CCC(=O)NCCCN2CCN(c3cccc(Cl)c3)CC2)c1C`, “inactive”; in that of `COCCNC(=O)c1ccc(OC2CCN(C/C=C/c3ccco3)CC2)c(Cl)c1`, “inactive”. With `COc1ccc(C(C(=O)O)N2CCCN(c3ccc(F)cc3)CC2)cc1F` (stereo not drawn), the Potency entry is “inactive”.

For the compound `Cc1ccc(C(=O)Nc2ccc(C(O)[C@H]3COCC(=O)N3Cc3ccccc3F)cc2)cc1` (stereo partly drawn), the Potency result was “inactive”.

Take `O=C(Cn1cc(SCc2cccc(Cl)c2)c2ccccc21)N1CCCCC1`: the Potency result was “inactive”. On the same count and under the same terms, in the case of `CN1C(=O)[C@@H]2C[C@@H](O)CN2C2(CN(Cc3cnc4ccccc4c3)C2)C1=O` it was “inactive”; in that of `CCc1nc2c(c(-c3ccc(Cl)cc3)n1)CCN([S+](=O)([O-])c1cccs1)CC2`, 12.6 µM (active); in that of `COc1ccccc1C(=O)NCc1ccnc2[nH]ccc12`, “inactive”. The same measure, in the same setting: then `COc1ccc(-c2nc(C(C)C)nc3c2CN(C(=O)c2ccc(C(F)(F)F)cc2)CC3)cc1`, with “inactive”; and `COc1ccc(NC(=O)N2CCC(O)(c3csc(CN4CCc5ccccc5C4)n3)CC2)cc1`, with “inactive”. `Cc1cccc(-n2ncc(C(=O)N3CCC(C)CC3)c2C2CCN(C(=O)OC(C)(C)C)CC2)c1`: the Potency result is “inactive”. Same read-out and setting: in the case of `CC(C)c1noc(-c2cccn3c(CNC(=O)c4ccc(C(C)(C)C)cc4)nnc23)n1` it was “inactive”. Same read-out and setting: in the case of `CCNC(=O)[C@@H]1C[C@H](N)CN1C(=O)[C@@H](C)c1ccc2cc(OC)ccc2c1` it was “inactive”; in that of `Cc1cc(NC(=O)c2ccc(Cn3ccn4nc5c(c4c3=O)CCCC5)cc2)ccc1F`, “inactive”; in that of `CC(C)(C)CC(=O)Nc1ccc2c(N3CCOCC3)ncnc2c1`, “inactive”. Take `COc1ccccc1NC(=O)C1c2ccccc2C(=O)N(CC(C)C)C12CCCC2` (stereo not drawn): the Potency is 3.55 µM (active). The same measure, in the same setting: in the case of `Cc1ccccc1CN1CCc2ncc(C(=O)NCCOc3ccccc3)n2CC1` it was “inactive”; in that of `O=C1CSC2(CCN(S(=O)(=O)c3ccc(F)cc3)CC2)N1Cc1ccco1`, “inactive”; in that of `COc1ccc(S(=O)(=O)c2cn(C)c3cc(N4CCCCC4)c(F)cc3c2=O)cc1`, 8.91 µM (active). On the same count and under the same terms, in the case of `CCOc1cc(=O)n2c(c1C(=O)Nc1ccc(F)cc1F)CCCC2` it was “inactive”. Same read-out and setting: in the case of `Cc1ccc(C(=O)CC2(O)C(=O)N(CCc3ccccc3)c3ccc(Br)cc32)cc1` (stereo not drawn) it was 10 µM (active); in that of `O=C(COc1ccccc1)NCc1ccc2c(c1)CCN2C(=O)c1ccc(F)cc1`, “inactive”; in that of `COc1ccccc1CN1CC[C@H](CNC(C)=O)[C@H](N(C)C)C1`, “inactive”. For the compound `Cc1nn2c(c1-c1ccccc1Oc1ccccc1)N(C(=O)C(C)C)CCC2`, the Potency was 10 µM (active). On the same count and under the same terms, then `Cc1ccccc1CNC(=O)C1CCCN(Cc2cccnc2)CCC(=O)NCC1` (stereo not drawn), with “inactive”; and `N#Cc1ccc(CC(=O)N2CC(CNc3cccnc3)C3(C2)CN(c2ccccc2)C3)cc1` (stereo not drawn), with “inactive”.

For the compound `COc1ccccc1-c1cc(-c2cn[nH]c2)c2cncn2c1`, the Potency was 12.6 µM (active). Same read-out and setting: in the case of `COc1ccc(OC)c(CNC(=O)C2(c3ccc(NC(C)=O)cc3)CCCCC2)c1` it was “inactive”; in that of `CCn1cc(CN2CCC(N3CC(OCC4CC4)C34CCCCC4)CC2)cn1` (stereo not drawn), 1.41 µM (active); in that of `Cc1cc2nc3n(c(=O)c2n1CC(=O)NC(C)CCc1ccccc1)CCCC3` (stereo not drawn), “inactive”. The same measure, in the same setting: in the case of `O=C(CCc1cc(Cl)no1)N1CCCC(c2nc(C3CCOCC3)no2)C1` (stereo not drawn) it was “inactive”; in that of `O=C(NCCc1ccc(Cl)cc1)c1ccc2nccn2c1`, “inactive”; in that of `O=C(NCc1ccccc1)c1cnc2n1CCN(Cc1c[nH]c3ccccc13)CC2`, “inactive”. Still for that read-out and setting: in the case of `CC(C)c1nc2nccc(-c3ccc4c(c3)OCCCO4)n2n1` it was “inactive”.

With `CCC(=O)Nc1ccc2nnc(-c3ccc(C(=O)Nc4ccc(OC)cc4)cc3)n2c1`, the Potency was 0.708 µM (active).

With `COc1ccc(-c2cn3c(n2)sc2cc(C(=O)Nc4ccc(F)cc4)ccc23)cc1`, the Potency result was “inactive”. For `O=C(Nc1ccc(C2(C(=O)N3CCCCCC3)CCC2)cc1)C1CC1`, the Potency entry was “inactive”. Still for that read-out and setting: in the case of `O=C(Nc1ccc2ncnc(N3CCCCC3)c2c1)C1CCCCC1` it was “inactive”; in that of `CCC(CC)NC(=O)c1ccc(-c2nnc3ccc(NC(=O)C4CCC4)cn23)cc1`, 2.51 µM (active). On the same count and under the same terms, then `COc1cc(C(=O)Nc2ccc(OCc3cc(=O)n4cc(C)sc4n3)cc2)cc(OC)c1OC`, with “inactive”.

Regarding `COC[C@@H]1CN(Cc2ccc(F)c(OC)c2)C[C@H]1C(=O)N(C)C`, the Potency result was “inactive”. Same read-out and setting: in the case of `Cc1ccc(Cn2c(=O)n(Cc3nc(-c4ccccc4)no3)c(=O)c3cc4c(cc32)OCO4)cc1` it was “inactive”. Turning to `Cc1ccc(CN2COc3cc(C)c4c(oc(=O)c5ccccc54)c3C2)cc1`, the Potency is 1.12 µM (active). Same read-out and setting: then `CCc1cc2c(-c3ccccc3)cc(=O)oc2c2c1OCN(Cc1ccc(C)cc1)C2`, with 2.24 µM (active); and `CCn1c2c(c(=O)n1Cc1ccccc1)CCN(C(=O)Cc1ccc3c(c1)OCO3)C2`, with “inactive”; and `COCCn1cc2c3c(cccc31)CN(C(=O)c1c(F)cccc1Cl)CC2`, with “inactive”. Same read-out and setting: then `O=C(Nc1ccc(Cl)cc1)c1nc2c(o1)CCN(Cc1ccsc1)CC2`, with “inactive”; and `COCCn1ncc(N2CCC(NC(=O)C3CCC3)CC2)cc1=O`, with “inactive”; and `O=C(c1cccc2[nH]ccc12)N1C[C@@H](CO)[C@H](c2ccccn2)C1`, with “inactive”. Same read-out and setting: then `CN1CCC2(C1)CN(CC1CC1)c1ccc(C(=O)NC3CC3)cc12` (stereo not drawn), with “inactive”; and `CCOC(=O)c1ccccc1NC(=O)c1sc2nc(-c3ccc(F)cc3)cn2c1C`, with “inactive”; and `COc1ccc(-c2cn3c(C)c(C(=O)Nc4cc(C)cc(C)c4)sc3n2)cc1`, with “inactive”. As for `COc1ccc(CCNC(=O)c2ccc3c(c2)sc2nc(-c4ccc(C)cc4)cn23)cc1OC`, the Potency entry is “inactive”.

For `CCN1CCN(CCCNC(=O)c2ccc3c(c2)sc2nc(-c4ccc(OC)cc4)cn23)CC1`, the Potency was 3.16 µM (active). Same read-out and setting: in the case of `COc1ccc(-c2cn3c(n2)sc2cc(C(=O)Nc4ccccc4F)ccc23)cc1` it was “inactive”.

Take `CCOc1ccc(CCNC(=O)c2ccc3c(c2)sc2nc(-c4ccc(F)cc4)cn23)cc1OCC`: the Potency was 5.62 µM (active). The same measure, in the same setting: then `Cc1cccc2nnc(N3CCN(C(=O)c4ccc(F)c(F)c4)CC3)n12`, with “inactive”; and `O=C(CCNc1c(-c2ccccc2)nc2cnccn12)N1CCC(N2CCCCC2)CC1`, with “inactive”. The same measure, in the same setting: in the case of `CCn1cc(-c2ccccc2)cc1C(=O)NCc1ccccn1` it was “inactive”.

As for `CCCCN1C(=O)c2ccccc2C(C(=O)NCCCOC)C12CCCCC2` (stereo not drawn), the Potency result is “inactive”. Same read-out and setting: then `C=CCNC(=O)N1CC[C@H]2CC(=O)N(CC(N)=O)CC[C@H]2C1`, with “inactive”. Still for that read-out and setting: then `O=C(c1cc2cccnn2n1)N1CCOCC1`, with “inactive”; and `Cc1ccc2cc(CCC(=O)O)c(=O)[nH]c2c1`, with “inactive”. Still for that read-out and setting: then `Cc1cc2nc3n(c(=O)c2n1CC(=O)NCc1ccccc1Cl)CCCC3`, with “inactive”; and `Oc1ccccc1CNC1(Cc2cc(CN3CCOCC3)on2)COC1`, with “inactive”; and `C[C@@H](NC(=O)C[C@@H]1[C@H](O)CC[C@@H]2[C@](C)(CO)[C@H](O)CC[C@]21C)c1ccccc1`, with “inactive”. Turning to `COc1ccc(C(=O)N2CCC(Oc3ncccc3C(=O)N(C)C)C2)c(OC)c1` (stereo not drawn), the Potency result is “inactive”. Still for that read-out and setting: in the case of `CC[C@@H](NC(=O)CC1CCN(Cc2ccccc2)CC1)C1CC(O)C1` (stereo partly drawn) it was “inactive”; in that of `CCOc1ccc(C(=O)N2CCN(CCc3ccccn3)CC2)cc1`, 2.82 µM (active); in that of `CCOc1ccc(C(=O)N2CCN(c3cc(-c4cccs4)[nH]n3)CC2)cc1`, “inactive”. Consider `CCOc1ccc(C(=O)N2CCC3(CC2)c2nccn2-c2ccccc2CN3C)cc1`, for which the outcome is “inactive [at 5.79 µM]”. `Cc1oc2ccn(Cc3cccc(F)c3)c(=O)c2c1C(=O)NCc1cccnc1`: the Potency result is “inactive”. Same read-out and setting: in the case of `O=C(O)Cn1ccc2cc(OCCc3cccc(-c4cccnc4)c3)cnc21` it was “inactive”.
